An excerpt weighted towards active compounds, which were near 3.2% of everything screened.
TROY NFkB inh = inhibitors of TROY-driven NF-kB signaling, primary screen, Q293 LMP1-TROYcd cells, NF-kB luciferase, uHTS | Q293 LMP1-TROYcd NF-kB luciferase reporter, 4 h | inhibition, % at 10 µM | 360,000 compounds, 0.98% hits;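 active means compounds whose plate-normalised and pattern-corrected inhibition of the luciferase reporter signal at the single screening dose is 50% or more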
PAX8 reporter = inhibitors of PAX8-driven TPO luciferase reporter, primary screen, RMG-I cells, single concentration | SteadyGlo, 24 h | inhibition, % at 12.6 µM | 360,000 compounds, 1.2% hits | AID 652154, 2013;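 active means mean replicate inhibition at least 60% with every replicate also reaching 60%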;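 further: luciferase light reporting Pax8 driven TPO promoter activity; plate controls were median of neutral control wells for no effect and mitoxantrone controls for full effect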
LGR2 antag = inhibitors of bursicon-induced LGR2 CRE-luciferase signal, primary screen, cell-based, HEK293, CRE-luciferase reporter, bursicon stimulation. Drosophila bursicon receptor LGR2 (rickets). bursicon-stimulated, 4 h. inhibition, % at 9.99 µM. 380,000 compounds, 0.35% hits. AID 720647, 2013;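 active means drop in luminescence signal, shown as inhibition above about 50% in the replicate tests, limit read from the data, passing the limit was not always enough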;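 further: agonist challenge used bursicon conditioned medium at about half maximal strength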
EWS-Fli inh = EWS/Fli-driven NR0B1 reporter inhibitors, primary screen, A673 cells, NR0B1 luciferase, luminescence, MLPCN library; viability-normalised; inhibition, % at 12.6 µM; 350,000 compounds, 0.67% hits; AID 651661, 2012;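 active means mean inhibition of at least 50% after viability correction, with every replicate also passing that limit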;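 further: firefly luciferase signal divided by Alamar Blue viability fluorescence both relative to DMSO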
EBV LMP1 NFkB = EBV LMP1-driven NF-kappaB luciferase reporter inhibitors, primary screen, cell-based, luminescence, single point. 350,000 compounds, 0.69% hits. LMP1-induced NF-kappaB luciferase reporter cells. inhibition, % at 12.5 µM; in the data active means inhibition above about 41%;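 further: 0% = neutral control wells and 100% = reference inhibitor control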
TWEAK Fn14 block = inhibitors of TWEAK-Fn14 signaling, primary screen, luciferase reporter cells, uHTS; inhibition, % at 10 µM; AID 1159606, 2016; 360,000 compounds, 2% hits; TWEAK-stimulated Fn14 reporter cells, luciferase luminescence, 8 h; in the data active means inhibition above about 50%
Active calls of the source: *; ? = inconclusive; . = no result given.

SMILES | TROY NFkB inh | PAX8 reporter | LGR2 antag | EWS-Fli inh | EBV LMP1 NFkB | TWEAK Fn14 block
Cc1nn(C)c2ncc(C(=O)c3cc(F)ccc3O)cc12 | -22.6 | . | -12.4 | . | 2.2 | -0.3
COc1ccccc1C#Cc1ccc([C@@H]2[C@@H](CO)N3CCCCN(C(=O)C4CCCC4)C[C@H]23)cc1 | . | -11.2 | . | 10.9 | . | .
Oc1c(CN2CCCCC2)cc(COCc2ccccc2)c2cccnc12 | 10.2 | 64.0* | . | . | 79.5* | -14.4
O=C(C[C@@H]1C[C@H]2c3cc(NS(=O)(=O)c4ccc(F)cc4)ccc3O[C@H]2[C@H](CO)O1)NCc1ccc(Cl)cc1 | . | 77.9* | 3.0 | -15.2 | . | .
O=C(OCn1ncc(Cl)c(Cl)c1=O)c1ccc(C(F)(F)F)cc1 | 24.6 | . | 7.5 | . | -32.4 | 79.0*
C[C@@H]1CN([C@@H](C)CO)C(=O)c2cc(NC(=O)NC3CCCCC3)ccc2O[C@@H](C)CCCCO[C@H]1CN(C)Cc1ccc(C(=O)O)cc1 | . | -8.7 | 2.4 | -14.0 | . | .
CCOc1ccc(CN2CCN(S(=O)(=O)c3ccc(NC(C)=O)cc3)CC2)cc1 | 6.3 | 38.2 | -8.2 | 19.5 | 6.2 | 4.7
O=C(C[C@H]1CC[C@H]2[C@@H](COC[C@@H](O)CN2S(=O)(=O)c2ccccc2Cl)O1)N1CCC(Cc2ccccc2)CC1 | . | 80.2* | 3.8 | 22.7 | . | .
O=C(Nc1ccc(F)cc1)N1CCCCN2[C@H](CO)[C@H](c3ccc(-c4ccccc4F)cc3)[C@H]2C1 | . | 64.2* | . | 3.2 | . | .
Cn1cc(S(=O)(=O)Nc2ccc3c(c2)OCCO3)cn1 | 62.3* | -3.7 | 13.1 | 10.8 | 9.1 | 70.0*
O=C(NCc1cccnc1)/C(=C/c1ccc(-c2cccc(C(F)(F)F)c2)o1)NC(=O)c1ccccc1 | 3.2 | 20.0 | . | . | -0.5 | 31.2
CCCC(=O)Nc1ccc2c(c1)C(=O)N(C)C[C@H](OC)[C@H](C)CN(Cc1ccccc1)[C@H](C)CO2 | . | . | 4.2 | 0.1 | . | .
COCCNC(=O)C[C@H]1CC[C@@H](NC(=O)NC2CCCCC2)[C@H](CO)O1 | . | . | -4.9 | . | . | .
CCOC(=O)c1c(C)[nH]c(C(=O)OCC(=O)NC2CCS(=O)(=O)C2)c1C (stereo not drawn) | . | . | 14.5 | . | -1.1 | 86.8*
C=CCNc1nc2cc(-c3ccccc3C)sc2c(=O)n1C | -34.2 | -9.9 | -24.1 | 63.1* | . | -0.1
CN(C)CC(=O)Nc1ccc2c(c1)[C@@H]1C[C@H](CC(=O)NCc3ccc4c(c3)OCO4)O[C@@H](CO)[C@@H]1O2 | . | 10.3 | -0.1 | 5.1 | . | .
Cc1nc2cc(-c3ccccc3)sc2c(=O)n1N | 79.0* | 75.5* | 98.3* | 75.7* | 73.8* | 95.1*
O=C(Nc1cccnc1Cl)c1cccs1 | -19.3 | -11.9 | -0.5 | -10.1 | -2.1 | 25.6
O=C1OC(c2ccccc2)(c2ccc3cc(O)ccc3c2)c2ccccc21 (stereo not drawn) | 28.5 | 12.4 | . | 2.8 | 6.4 | 60.1*
COc1cccc2sc(Nc3nc(-c4cc5ccccc5oc4=O)cs3)nc12 | 0.9 | 1.5 | 14.1 | . | 9.2 | 36.6
Cc1noc(C)c1S(=O)(=O)Nc1ccc2c(c1)C(=O)N([C@H](C)CO)C[C@H](C)[C@H](CN(C)Cc1ccc(C(=O)O)cc1)OCCCC[C@H](C)O2 | . | -1.6 | -5.6 | -8.4 | . | .
CCOC(=O)[C@H]1[C@H]2COc3ccc(C)cc3[C@@H]2N2C(=O)CN(Cc3ccc(Cl)cc3)C(=O)[C@@]12C | 3.6 | -8.4 | 10.9 | 10.5 | -2.3 | -6.2
CC(=O)NC(CCS(C)(=O)=O)C(=O)Nc1c(F)cccc1F (stereo not drawn) | -5.4 | . | 22.9 | . | 71.5* | -6.7
CC(C)NC(=O)N(C)C[C@@H]1OCCCC[C@@H](C)Oc2ccc(N(C)C)cc2C(=O)N([C@H](C)CO)C[C@H]1C | . | 7.7 | 10.8 | . | . | .
Cc1cc(C2=NNC(=NC3CC3)SC2)c(C)n1-c1ccccc1F | 89.2* | 102.1* | 94.7* | 93.7* | 77.9* | 103.8*
SMILES | TROY NFkB inh | PAX8 reporter | LGR2 antag | EWS-Fli inh | EBV LMP1 NFkB | TWEAK Fn14 block
CC(C)c1ccc(-c2nc3ccccc3s2)cc1 | 95.6* | 87.9* | 100.1* | 88.9* | 69.6* | 106.8*
C[C@@H]1CN([C@H](C)CO)C(=O)c2cc(NS(=O)(=O)c3ccc(F)cc3)ccc2O[C@@H](C)CCCCO[C@H]1CN(C)Cc1ccc(C(F)(F)F)cc1 | . | 113.8* | 15.2 | 65.2* | . | .
COCc1cc(C)nc2sc(C(=O)NN)c(-n3cccc3)c12 | 6.4 | 61.3* | -9.9 | 3.1 | -8.3 | -26.1
COc1ccc(-c2cc3nc4n(c(=O)c3s2)CCC4)cc1 | 62.3* | . | 87.0* | ? | 51.9* | 95.0*
CC(CNC1CCCCC1)OC(=O)c1ccccc1 (stereo not drawn) | -4.6 | -13.8 | 21.6 | -6.3 | 62.5* | -9.8
O=C(C#Cc1ccccc1)c1cccc([N+](=O)[O-])c1 | 17.1 | . | -7.3 | 66.7* | 39.3 | 47.5
CCCC(=O)N1CC2(CCN(Cc3nccs3)CC2)c2c([nH]c3cc(OC)ccc23)[C@@H]1CO | . | 8.2 | -14.3 | 0.3 | . | .
O=C(Nc1cc(Sc2ccccn2)cc([N+](=O)[O-])c1)c1cccc(Cl)c1 | 46.9 | -1.2 | 34.9 | 20.1 | 3.5 | 77.6*
O=C(Oc1c(CN2CCOCC2)cc(Cl)c2cccnc12)c1cccs1 | -6.4 | 71.3* | 12.3 | 27.3 | 3.9 | 1.7
c1ccc(CCNc2nc(-c3ccccn3)nc3ccccc23)cc1 | 6.9 | 14.9 | 29.4 | 8.4 | 46.2* | 10.8
CCCC(C(=O)NC(C)(C)C)N(CC1CCCO1)C(=O)CNS(=O)(=O)c1ccc(F)cc1 (stereo not drawn) | -4.7 | -4.2 | 1.8 | -5.0 | -2.3 | 85.2*
COc1ccccc1N(C)S(=O)(=O)c1ccc(C(=O)OCC(=O)c2c[nH]c3ccccc23)cc1 | 37.3 | -16.6 | 25.7 | 16.5 | 5.9 | 51.0*
Cc1nnn(C23CC4CC(CC(CC(=O)Nc5cccc(F)c5)(C4)C2)C3)n1 | -4.6 | 13.3 | -11.2 | 5.9 | 4.4 | -13.1
CC1=CN2C(=N)/C(=C/c3ccc(Sc4ccc(C)cc4)o3)C(=O)N=C2S1 | -20.1 | -6.0 | . | -8.2 | -5.0 | -17.5
CCCN1C=CC(=C2C(=O)c3ccccc3C2=O)C=C1 | 72.8* | . | . | . | 86.7* | 70.7*
CCCNc1nc(N)nc(-c2cc(Cl)ccc2OC)n1 | 2.0 | . | -0.3 | . | 4.5 | 11.8

Assay outcomes from PubChem.
